MsrA inh = inhibits bovine methionine sulfoxide reductase A. purified bovine MsrA, absorbance read-out. AID 651718. inhibition, % at 15.5 µM. 0.75% of 360,000 active
NPR2 activator = GC-B (human) receptor activation; P20594; HEK293-GC-B cells, CNP EC30, cGMP TR-FRET; 0% at EC30 CNP, 100% saturating CNP; activation, % at 10 µM; 0.11% of 370,000 active; AID 1920062;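 active = activation at 10 µM reaching about 35% in either raw or pattern-adjusted values, limit read from the data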
GC-A act = GC-A (human) enzyme activation; 0.14% of 370,000 active; activation, % at 10 µM; P16066; HEK293 GC-A cells, cGMP TR-FRET, EC30 ANP; 0% at EC30 ANP, 100% saturating ANP; in the data active = activation above about 40%
bovine MsrA act = bovine methionine sulfoxide reductase A activation; purified bovine MsrA, absorbance read-out; activation, % at 10.6 µM; 0.3% of 360,000 active; AID 602163; in the data active = activation above about 7.5%
MsrA conf = bovine MsrA inhibition, confirmed | AID 651822 | 41% of 2,300 active | shares compounds with MsrA inh | inhibition, % at 15.5 µM | purified bovine MsrA, absorbance read-out;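 also: coupled to thioredoxin reductase with NADPH and selenocystamine and DMSO as substrate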
Each line names hits and unclear results; the compound was inactive in the other large screens (follow-up assays come after a bar, where shown). Rows were chosen to be rich in hits. Some 1.2% of all compounds tested hit in one or more screens of this group. Rule as the data show it, unless noted: active = inhibition above about 4.5%; inactive = the rest.

CCCCCCc1ccc(NC(=O)[C@@H]2CC=C[C@@H]3CCN(Cc4ccccc4)C(=O)[C@@H]32)cc1	none (no result: MsrA inh, bovine MsrA act)
COc1ccc2cc3cc(C(=O)Nc4ccc(F)cc4)sc3nc2c1	none (no result: MsrA inh, bovine MsrA act)
N#C/C(=C\c1ccc(O)c([N+](=O)[O-])c1)C(=O)NCc1ccccc1	MsrA inh 5.5 | MsrA conf inactive
COC(=O)[C@]12CCCCC=C1N(Cc1ccc(OC)cc1)C(=O)[C@@H]2CC(=O)N1CCN(C(=O)c2ccco2)CC1	none (no result: MsrA inh, bovine MsrA act)
Cc1oc2c(CN3CCOCC3)c(O)ccc2c(=O)c1-c1ccc(Cl)cc1	MsrA inh 5.3 | MsrA conf inactive
CN(/N=C/c1cccs1)c1cc(=O)n(C)c(=O)[nH]1	MsrA inh 9.0 | MsrA conf 5.8
S=c1[nH]nc(-c2ccncc2)n1/N=C/C=C/c1ccco1	MsrA inh 7.1 | MsrA conf 4.9
CN(C)N=Nc1nc2c(c(=O)n(C)c(=O)n2C)n1C	MsrA inh 5.8 | MsrA conf inactive
COc1cc(/C=C2/NC(=O)NC2=O)cc(Br)c1OCc1cccc(C(=O)O)c1	MsrA inh 5.9 | MsrA conf inactive
Cc1ccccc1NC1=C/C(=N\S(=O)(=O)c2ccc(C(=O)O)cc2)c2ccccc2C1=O	MsrA inh 19 | MsrA conf 21
CC(C)(Sc1cc(C(C)(C)C)c(O)c(C(C)(C)C)c1)Sc1cc(C(C)(C)C)c(O)c(C(C)(C)C)c1	none
N#C/C(=N\Nc1ccccc1)C(=N)N1CCOCC1	MsrA inh 5.1 | MsrA conf inactive
Cc1ccccc1Nc1c(N)c(=O)oc2ccccc12	MsrA inh 6.1 | MsrA conf 7.8
C=CCN(CC#CC1=CCCCC1)Cc1ccccc1	none (no result: MsrA inh, bovine MsrA act)
Cc1[nH]c2ccccc2c1C(=O)C(=O)NCCCn1ccnc1	MsrA inh 4.9 | MsrA conf inactive
O=C(Nc1nc2cc3c(cc2s1)OCCO3)c1ccco1	MsrA inh 4.7 | MsrA conf 4.7
S=c1[nH]nc(-c2ccccc2Cl)n1/N=C/C=C/c1ccco1	none
COc1ccc(C(=O)Nc2cc(Cl)c(Br)cc2C(=O)O)cc1	none (no result: MsrA inh, bovine MsrA act)
O=C(NCCc1ccccc1)c1coc(=O)c(Br)c1	MsrA inh 5.6 | MsrA conf 6.5
COc1ccccc1C(=O)NC(=S)Nc1ccc(NC(=O)c2ccco2)cc1	MsrA inh 99 | MsrA conf inactive
Cc1cccn2c(=O)c3cc(C(=O)NCc4ccccc4)c(=N)n(CCCN4CCOCC4)c3nc12	none
Cc1nc(N/N=C/c2ccc(O)cc2O)cc(N2CCOCC2)n1	MsrA inh 4.8 | MsrA conf inactive
COC(=O)[C@]1(CNC(=O)NCCc2ccc(OC)c(OC)c2)CC(=O)N(C)[C@@H]1c1ccccc1	none (no result: MsrA inh, bovine MsrA act)
O=C1OC(c2ccc(Cl)cc2)=N/C1=C\C=C\c1ccco1	MsrA inh 4.7 | MsrA conf inactive
CC(C)CNC(=O)c1coc(=O)c(Br)c1	MsrA inh 5.7 | MsrA conf 6.1
CN(Cc1ccc(F)cc1)C(=O)CN1C(=O)C2(OCCCO2)c2ccccc21	none (no result: MsrA inh, bovine MsrA act)
Cc1ccc(NC(=O)Cc2ccc(F)cc2)c(S(=O)(=O)N2CCOCC2)c1	none (no result: MsrA inh, bovine MsrA act)
O=C(NCc1cccc(C(F)(F)F)c1)O[C@H]1CC[C@@]23CCCN2C(=O)CCC[C@H]3C1	none (no result: MsrA inh, bovine MsrA act)
COc1ccc(C2CC(=O)C3=C(C2)Nc2ccccc2N(C(=O)CCC(=O)O)C3c2ccc(F)cc2)cc1 (configuration not stated)	MsrA inh 5.0 | MsrA conf inactive
NNc1nc(-c2ccccc2)c2cc(Cl)ccc2n1	none
O=C(N/N=C/c1ccc(Br)s1)c1ccccn1	MsrA inh 6.0 | MsrA conf 7.0
O=C(CNC(=O)c1ccccc1)NCC(=O)OCC(=O)c1ccc(F)cc1	none
O=[N+]([O-])c1cc([N+](=O)[O-])c2n[nH]c(-c3ccccc3)c2c1	MsrA inh 5.2 | MsrA conf inactive
CC1(C)Cc2c(sc3c2c(=N)n(Cc2ccco2)c(=O)n3Cc2ccc(F)cc2)CO1	none
Cc1cc(NS(=O)(=O)c2ccc(NC(=O)c3cnc4scc(C)n4c3=O)cc2)nc(C)n1	MsrA inh 6.8 | MsrA conf inactive
CCOc1cc(/C=C2/NC(=S)NC2=O)ccc1OCc1ccc([N+](=O)[O-])cc1	none
CC1(C)CC(NNCCC#N)=CC(=[N+]2CCCC2)C1	none

From PubChem
